# Compounds with a hit are over-represented: about 1.4% of the library has one in this group of screens.
# MmCpn inh: Inhibitors of TCP-1 ring complex (TRiC) of Methanococcus maripaludis (MmCpn): qHTS. Potency, µM (titrated, usually from 76.9 µM), inactives show at the highest dose activity, negative = inhibition, hits mostly inhibitors. AID 504842, 2011. purified Mm-Cpn ATPase, ADP Transcreener TR-FRET. hit rate 0.031% among 330,000. Chaperonin Mm-Cpn (Methanococcus maripaludis); also: potency is read from the fitted curve at half-maximal effect; % is scaled to controls: 0 for no effect and ±100 for the full control effect; nearly all actives have a fitted effect of over 80% in size
#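 25 nM Mm-CPN + cpd, 10 min 37°C; + 10 uM ATP, 30 min 37°C; buffer 30 mM Tris pH 7.4, 100 mM KCl, 5 mM MgCl2, 1 mM DTT; Transcreener ADP HTRF detection 30 min RT.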
# KCNH2 3.1 block: qHTS for Inhibitors of KCHN2 3.1: Mutant qHTS | Potassium voltage-gated channel subfamily H member 2, brain isoform KCNH2 3.1 (human) | U2OS KCNH2 3.1, thallium flux FluxOr; stronger effect = lower value | activity change, % (tested at about 1.8 µM) | hit rate 0.95% among 340,000 | AID 720553, 2013;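 active = maximum activity change below -70%; inconclusive = maximum activity change from -70% to -50%; inactive = maximum activity change above -50%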;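 also: thallium influx rate constant from kinetic fluorescence after stimulation buffer; % is scaled to controls: 0 for no effect and ±100 for the full control effect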
#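 FluxOr-based Tl+ influx in U2OS cells transduced with KCNH2 3.1 virus; rate constants normalized to DMSO controls.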
# p53 reactivation: qHTS assay for re-activators of p53 using a Luc reporter. H1299 p53-A138V BP100-luciferase reporter, luminescence, 24 h. Potency, µM (highest dose often 92.2 µM), without a hit: top-dose activity change, positive = activation, hits mostly activators. hit rate 0.063% among 320,000. AID 504706, 2011; also: potency is read from the fitted curve at half-maximal effect; % of control where 0% means no effect; nearly all actives have a fitted effect of over 45% in size
#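 H1299 (p53-null), stable ts p53-A138V + BP100-Luc; 1000 cells/well, Opti-MEM/10% FBS; cpd 4 pt, 1:5; 24 h, 37 deg C, 5% CO2; detection reagent 10 min RT; luminescence.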
# uPA generation: qHTS for Inhibitors of Cell Surface uPA Generation. cell surface uPA generation assay, qHTS. AID 540303, 2011. Potency, µM (highest dose often 38.3 µM), for inactives: at the top dose activity change, negative = inhibition, usual class: inhibitors. hit rate 0.31% among 330,000; active = well fitted inhibition curve with a large enough effect; inconclusive = small, poorly fitted or top-dose-only effect; inactive = no such curve, though single readings can be large or run the other way; tested in mouse RAW 264.7 cells; also: potency is read from the fitted curve at half-maximal effect; % is scaled to controls: 0 for no effect and ±100 for the full control effect; nearly all actives have a fitted effect of over 55% in size
# KCNH2 WT inh: qHTS for Inhibitors of KCHN2 3.1: Wildtype qHTS | hit rate 0.37% among 340,000 | AID 720551, 2013 | activity change, % at 1.84 µM | Voltage-gated inwardly rectifying potassium channel KCNH2 (Homo sapiens), Q12809 | U2OS, BacMam KCNH2, thallium flux FluxOr; stronger effect = lower value;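 active = maximum activity change below -70%; inconclusive = maximum activity change between -70% and -50%; inactive = maximum activity change above -50%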; also: % is scaled to controls: 0 for no effect and ±100 for the full control effect
#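 U2OS cells transduced with wild-type KCNH2 virus are loaded with FluxOr dye for 45 min, and thallium flux is measured in kinetic reads before and after stimulation buffer. Rate constants are normalized to DMSO controls.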
# S-ASM inh: Inhibitors of Secretory Acid Sphingomyelinase (S-ASM): qHTS. Sphingomyelin phosphodiesterase (Homo sapiens), P17405. hit rate 0.006% among 340,000. placental ASM, HMU-PC fluorogenic substrate, 60 min. Potency, µM (top dose mostly 57.5 µM), for the others: at the highest dose activity change, negative = inhibition, hits mostly inhibitors; also: potency is read from the fitted curve at half-maximal effect
# Target sequence (P17405 47-631 limits assumed): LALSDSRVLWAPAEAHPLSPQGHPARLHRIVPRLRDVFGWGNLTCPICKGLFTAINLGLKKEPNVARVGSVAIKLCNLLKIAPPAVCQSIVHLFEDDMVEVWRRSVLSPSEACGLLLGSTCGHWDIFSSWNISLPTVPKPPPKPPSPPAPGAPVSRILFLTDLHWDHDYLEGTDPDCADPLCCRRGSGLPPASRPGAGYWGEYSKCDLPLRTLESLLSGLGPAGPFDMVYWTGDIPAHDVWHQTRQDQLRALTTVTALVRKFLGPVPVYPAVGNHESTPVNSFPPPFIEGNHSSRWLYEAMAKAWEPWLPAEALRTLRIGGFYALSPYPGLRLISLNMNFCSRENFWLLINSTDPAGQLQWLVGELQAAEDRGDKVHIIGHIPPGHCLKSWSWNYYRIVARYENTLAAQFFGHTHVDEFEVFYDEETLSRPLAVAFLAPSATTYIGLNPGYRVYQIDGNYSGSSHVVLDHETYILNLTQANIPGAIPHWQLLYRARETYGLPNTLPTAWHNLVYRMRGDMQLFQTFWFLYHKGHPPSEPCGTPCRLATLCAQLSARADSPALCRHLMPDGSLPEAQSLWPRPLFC
#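 qHTS format. ASM enzyme prepared from human placenta hydrolyses the fluorogenic substrate HMU-PC0 (9 uM final) over 60 min at 37 °C after a 10 min compound preincubation.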
# Numbers without * were called inactive; i = inactive; ? = inconclusive; / = not tested or not shown; [ ] = remark or other dose. Unless noted, calls follow the shape of the dose curve; as a rule, active = well fitted curve in the direction sought with a large enough effect; inconclusive = small, poorly fitted or top-dose-only effect, or another doubt; inactive = no such curve, though single readings can be large; an effect the other way counts as inactive or inconclusive.
SMILES,MmCpn inh,KCNH2 3.1 block,p53 reactivation,uPA generation,KCNH2 WT inh,S-ASM inh
CN(C)c1ccc(C=C2SC(=S)N(Cc3ccco3)C2=O)cc1,/,-28,/,/,-35,/
CN(Cc1cccs1)C(=O)COc1cccc(-n2cnnn2)c1,-2%,-15,-2%,1%,-78*,-2%
CCN(CC(=O)NCc1cccs1)S(=O)(=O)c1ccc(F)c(F)c1F,-1%,9,11%,6%,-9,-2%
CC1CCN(c2nnc(-c3cccs3)c3ccccc23)CC1,-2%,-85*,?,0%,-3,2%
Cc1ccc(N2C(=O)[C@@H]3[C@H](C2=O)[C@H]2C=CC=NN2[C@@H]3C(=O)Nc2ccc(Cl)cc2)cc1,-2%,6,-22%,6%,7,3%
CN1CCN(CCCOc2ccc(-c3ccccc3)cc2)CC1,-2%,-90*,-8%,0%,52,0%
Cc1cc(C)n2c(Br)c(CSc3nc4ccccc4s3)nc2n1,-3%,-78*,?,-1%,6,0%
COc1cc2c(-c3cc(F)cc(F)c3)c(-c3ccsc3)oc(=O)c2cc1OC,-1%,-106*,6%,5%,-3,16%
COc1cccc(CC(=O)Nc2nc(-c3ccc(F)c(F)c3)cs2)c1,-1%,-94*,0%,-8%,-4,-5%
CCN1CCN(c2ncnc3c2cnn3-c2ccccc2)CC1,-3%,-2,?,-8%,-1,-3%
C[C@H](CO)N1C[C@H](C)[C@@H](CN(C)C(=O)CN2CCOCC2)Oc2cc(Br)ccc2S1(=O)=O,/,8,/,/,0,/
Cc1ccc(S(=O)(=O)N2CCN(C(=O)C3CCN(C(=O)c4ccc(F)cc4)CC3)CC2)c(C)c1,-1%,-19,3%,-8%,7,0%
CC(C)(C)OC(=O)NCc1ccc(CNC(=O)c2[nH]cnc2C(=O)N[C@@H](Cc2ccccc2)C(=O)OC(C)(C)C)cc1,0%,-20,2%,?,-7,0%
O=C(CCN1CCN(CCO)CC1)Nc1ccc(OCc2ccccc2)cc1,/,-3,/,1%,3,0%
O=C(C=P(c1ccccc1)(c1ccccc1)c1ccccc1)c1ccccc1-c1ccccc1C(=O)C=P(c1ccccc1)(c1ccccc1)c1ccccc1,/,-6,/,-9%,-2,?
c1ccc(-n2ncc3c(NCC4CCCO4)ncnc32)cc1 (stereo not given),3%,-1,8%,-7%,2,-2%
CN(C)CCCNC(=O)/C(=C/c1ccc(-c2ccc([N+](=O)[O-])cc2)o1)NC(=O)c1ccccc1,-2%,-99*,/,-20%,?,6%
COc1cc(/C=C/C(O)=C/C(=O)/C=C/c2ccc(O)cc2)ccc1O,0%,-12,?,-29%,-17,-24%
CN1C(=O)CN(CCN2CC(=O)N(C)C(=O)C2)CC1=O,/,7,/,/,-9,/
COc1ccc(CNC(=O)CCNS(=O)(=O)c2ccc(Cl)cc2)cc1,0%,-8,-6%,0%,-3,4%
CCOc1ccc(CN(C)C(=O)c2ccc(S(=O)(=O)N(C)c3ccccc3OC)cc2)cc1,0%,-18,-3%,-10%,-8,-1%
COc1ccc(C(=O)Oc2ccc(C(=S)N3CCOCC3)cc2)cc1,1%,-6,16%,3%,1,-1%
Cc1ccc(C(=O)NC2CCN(CCCC(=O)c3ccc(F)cc3)CC2)cc1,0%,-34,8%,-1%,-36,-1%
N#CC(C#N)=C1C=CC=CN1/C(=C\c1ccco1)C(=O)c1ccc(-c2ccccc2)cc1,-6%,-85*,-40%,-12%,-8,-22%
CC(C)C[C@H](NC(=O)c1nc[nH]c1C(=O)N1CCN(c2ccccc2)CC1)C(=O)OCc1ccccc1,-7%,-78*,-1%,5%,-1,-11%
SMILES,MmCpn inh,KCNH2 3.1 block,p53 reactivation,uPA generation,KCNH2 WT inh,S-ASM inh
Cc1cc(NC(=O)CN(C)CC(=O)Nc2ccc(Cl)cc2)no1,-1%,-120*,-4%,-4%,11,1%
CN1C[C@@H]2C(c3ccc(Cl)nc3)C3(c4ccc(C#N)cc4)CC2(C3)[C@H]1c1ccccc1 (stereo not given in full),0%,-77*,1%,-8%,8,1%
OCC1(CCc2ccccc2)CCN(Cc2ccc(OC(F)F)cc2)CC1,0%,/,-3%,0%,-183*,0%
COc1ccc(C)cc1S(=O)(=O)NCCC1=CCCCC1,1%,2,3%,/,-257*,-2%
NNC(=O)c1ccc([N+](=O)[O-])c(CS(=O)(=O)c2ccc(Cl)cc2)c1,-14%,-99*,-7%,-2%,1,-6%
Cc1nc(-c2ccc(F)cc2)c(CC(=O)N(C)CC(=O)Nc2ccc(Br)cc2C)s1,0%,5,7%,-2%,5,-2%
Cc1cccc(Nc2nnc(SCC(=O)c3ccc(Br)s3)s2)c1C,40µM*,-4,4%,11%,0,-7%
Cc1cc(O)ccc1NC(=O)Cc1cccc2ccccc12,/,-3,/,13%,9,4%
OC(COc1ccc(Cl)cc1)CN1C2=NCCCN2c2ccccc21 (stereo not given),-1%,-97*,-2%,-1%,-146*,-11%
COc1cc(CCNC2=CC(=O)c3ncccc3C2=O)ccc1O,/,3,/,-11%,8,-2%
C=CC[n+]1c(/C=C2\C=Cc3cc(C)ccc3N2CC)ccc2ccccc21,-15%,-16,-6%,8.9µM*,/,-1%
Nc1ccccc1C(=O)NC(=O)Nc1ccc(Oc2ncc(Br)cn2)c(Cl)c1,/,5,/,-14%,19,369%
Cc1cccc(N(C)S(=O)(=O)c2ccc3[nH]cc(C(=O)N4CCOCC4)c(=O)c3c2)c1,-4%,-16,12%,18%,-8,10%
COC(=O)C1Cc2c([nH]c3ccccc23)C2(CCN(Cc3ccccc3)CC2)N1 (stereo not given),3%,-81*,-5%,-3%,-40,-3%
Cc1csc(CNC(=O)c2cc(COc3c(C)cccc3C)on2)n1,-4%,-1,4%,1%,-8,4%
Clc1ccc(/C(Cc2nc3ccccc3[nH]2)=N\Nc2ccccc2)cc1,1%,-102*,17%,8%,0,-2%
CC(C)(C)c1ccc(Cn2cnc(-c3ccc([N+](=O)[O-])cc3)c2)cc1,0%,1,28µM*,?,1,?

# Compound activity as filed in PubChem BioAssay.
